These results are taken from PubChem BioAssay (NCATS).

Records with an inconclusive call do not appear. Calls of active or inactive are those of the source. Calls follow the shape of the dose curve; as a rule, active = well fitted inhibition curve with a large enough effect; inconclusive = small, poorly fitted or top-dose-only effect; inactive = flat fitted curve, though single readings scatter.
% is scaled to controls: 0 for no effect and ±100 for the full control effect.

The assay concerns KB-3-1. Put plainly: Cytotoxic Profiling of Annotated Libraries Using Quantitative High-Throughput Screening (AID 1296008). Also: nearly all actives have a fitted effect of over 60% in size. As to conditions: Five cell lines viability, CellTiter-Glo ATP luminescence, 48-72 h; max response: active compounds read low. The method, boiled down: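 Cells exposed to compounds for 48 or 72 hr at 37 degrees Celsius. Viability read as ATP-coupled luminescence with CellTiter-Glo after 10 min at room temperature.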
For orientation: In ATP-based viability assays light output follows the ATP content of the culture.
Turning to `C/C(=C\CCC1(C)C2CC3C(C2)C31C)C(=O)O` (stereo not given), the molecule was called inactive.
Consider `CCCC1=CC2=C(CO1)C(=O)C(C)(O)C(OC(=O)c1c(C)cc(OC)cc1O)C2` (stereo not given), for which the call was inactive.
Still for that read-out and setting: as for `COc1cnc(-n2cnc(C)n2)c2[nH]cc(C(=O)C(=O)N3CCN(C(=O)c4ccccc4)CC3)c12`, the entry is “inactive”.
`CCCC/C=C\CCCCCc1cc(=O)c2ccccc2n1C`: the molecule was called inactive.
`CCN1CCN(C(=O)N[C@@H](C(=O)N[C@@H]2C(=O)N3[C@@H]2SC(C)(C)[C@@H]3C(=O)O)c2ccccc2)C(=O)C1=O`: the result was inactive.
On the same count and under the same terms, as for `C[C@@H]1O[C@@H](O[C@@H]2[C@@H](O)[C@H](O[C@H]3[C@H](O[C@H]4CC[C@@]5(C)C(CC[C@]6(C)C5CC=C5[C@@H]7CC(C)(C)CC[C@]7(C(=O)O[C@@H]7O[C@H](CO)[C@@H](O)[C@H](O)[C@H]7O)CC[C@]56C)C4(C)C)O[C@H](C(=O)O)[C@@H](O)[C@@H]3O)OC[C@H]2O)[C@H](O)[C@H](O)[C@H]1O` (stereo not given in full), the entry is “inactive”; as for `COC(=O)C1=COC(O[C@@H]2O[C@H](CO)[C@@H](O)[C@H](O)[C@H]2O)/C(=C\COC(=O)/C=C/c2ccccc2)C1CC(=O)OCCc1ccc(O)cc1` (stereo not given in full), “inactive”.
For `C=CC(C)(O)CC/C=C(\C)C1CC=C(C)C(=O)O1` (stereo not given), the max response was 2.69% (inactive).
With `COc1cc(/C=C/C(=O)OC[C@H]2O[C@@H](OC3CC(C)=C(C(=O)O)C(C)(C)C3)[C@H](O)[C@@H](O)[C@@H]2O)cc(OC)c1O` (stereo not given in full), the call was inactive.
Regarding `CC1(C)C[C@H](O)C[C@@]2(C)[C@H]1[C@H](O)C=C1COC(=O)[C@@]12O`, the call was inactive.
